Reference: PubChem BioAssay (NCATS)
Inconclusive results are not listed. Active and inactive are the calls of the source. Calls follow the shape of the dose curve; as a rule, active = well fitted curve in the direction sought with a large enough effect; inconclusive = small, poorly fitted or top-dose-only effect, or another doubt; inactive = no such curve, though single readings can be large; an effect the other way counts as inactive or inconclusive.

Columns and labels:
[1] = qHTS of pediatric cancer cell lines to identify multiple opportunities for drug repurposing: Confirmatory screen for NB1643 cells (AID 1347109); also: nearly all actives have a fitted effect of over 45% in size;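 as to activity change, negative = cytotoxic: plate controls were DMSO for no effect and bortezomib for full effect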
Outline: (§1)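 Cells (500-1,000/well) in growth media were settled 5 h at 37 degrees C, then given compounds for 48 h. Viability was read as CellTiter-Glo luminescence. Primary runs used MIPE at 11 points (0.78 nM-46 µM) and NPC at 8 points (0.59 nM-46 µM); follow-ups used 11 points.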

[2] = qHTS of pediatric cancer cell lines to identify multiple opportunities for drug repurposing: Confirmatory screen for SK-N-MC cells (AID 1347111);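 also: cells exposed to compound for 48 h before the readout; nearly all actives have a fitted effect of over 70% in size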;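 as to activity change, negative = cytotoxic: plate controls were DMSO for no effect and bortezomib for full effect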
Outline: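 Metabolically active cells were quantified by ATP-dependent luminescence (CellTiter-Glo, 15 min at room temperature) following 48 h treatment. Cells had been plated at 500-1,000 per well and settled for 5 h beforehand.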

[3] = qHTS of pediatric cancer cell lines to identify multiple opportunities for drug repurposing: Confirmatory screen for BT-12 cells (AID 1347112); also: nearly all actives have a fitted effect of over 55% in size; as to activity change, negative = cytotoxic: % is scaled to controls: 0 for no effect and ±100 for the full control effect
Outline: as §1

[4] = qHTS of pediatric cancer cell lines to identify multiple opportunities for drug repurposing: Confirmatory screen for DAOY cells (AID 1347114); also: nearly all actives have a fitted effect of over 65% in size; as to activity change, negative = cytotoxic: % is scaled to controls: 0 for no effect and ±100 for the full control effect
Outline: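 Viability measured as metabolically active cells via CellTiter-Glo luminescence following 48 hours of compound exposure, 11-point dilutions in confirmatory testing. 500-1,000 cells/well plated 5 hours before dosing; controls were DMSO and 2.3 µM bortezomib.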

[5] = qHTS of pediatric cancer cell lines to identify multiple opportunities for drug repurposing: Confirmatory screen for NB-EBc1 cells (AID 1347115);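 also: cells exposed to compound for 48 h before the viability read; nearly all actives have a fitted effect of over 45% in size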; as to activity change, negative = cytotoxic: % is scaled to controls: 0 for no effect and ±100 for the full control effect
Outline: as §1

[6] = qHTS of pediatric cancer cell lines to identify multiple opportunities for drug repurposing: Confirmatory screen for BT-37 cells (AID 1347117); also: nearly all actives have a fitted effect of over 55% in size;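 as to activity change, negative = cytotoxic: plate controls were DMSO for no effect and bortezomib for full effect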
Outline: as §1

[7] = qHTS of pediatric cancer cell lines to identify multiple opportunities for drug repurposing: Confirmatory screen for TC32 cells (AID 1347118);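 also: cells exposed to compound for 48 h before the read; nearly all actives have a fitted effect of over 65% in size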; as to activity change, negative = cytotoxicity: % is scaled to controls: 0 for no effect and ±100 for the full control effect
Outline: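 Luminescent CellTiter-Glo read-out of metabolically active TC32 cells after 48 h compound exposure. Primary: MIPE 11-point, 0.78 nM–46 µM; NPC 8-point, 0.59 nM–46 µM. Confirmatory: 11-point dilutions.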

[8] = qHTS of pediatric cancer cell lines to identify multiple opportunities for drug repurposing: Confirmatory screen for MG 63 (6-TG R) cells (AID 1347119); also: nearly all actives have a fitted effect of over 55% in size;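 as to activity change, negative = cytotoxicity: plate controls were DMSO neutral control for no effect and bortezomib for full effect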
Outline: as §1

[9] = qHTS of pediatric cancer cell lines to identify multiple opportunities for drug repurposing: Confirmatory screen for LAN-5 cells (AID 1347113); also: nearly all actives have a fitted effect of over 65% in size
Outline: as §1

[10] = qHTS of pediatric cancer cell lines to identify multiple opportunities for drug repurposing: Confirmatory screen for A673 cells (AID 1347110);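 also: cells exposed to compound for 48 h before the viability read; nearly all actives have a fitted effect of over 65% in size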;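 as to activity change, negative = cytotoxicity: plate controls were DMSO neutral control for no effect and bortezomib positive control for full effect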
Outline: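 A673 cells at 500-1,000 cells/well were dosed 5 h after plating, in dilution series up to 46 uM final; primary runs used 8 or 11 points and confirmatory runs used 11 points. Viability was read by CellTiter-Glo luminescence after 48 h, against DMSO and 2.3 uM bortezomib controls.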
Potency is read from the fitted curve at half-maximal effect.

CCN[C@@H]1C[C@H](N)[C@@H](OC2OC(CN)=CCC2N)[C@H](O)[C@H]1O[C@H]1OC[C@](C)(O)[C@H](NC)[C@H]1O (stereo not given in full)
inactive: activity change, negative = cytotoxic [1] 11.9% [at 0.556 µM] | activity change, negative = cytotoxic [2] -2.44% [at 0.556 µM] | activity change, negative = cytotoxic [3] -6.5% [at 0.556 µM] | activity change, negative = cytotoxic [4] 15.9% [at 0.556 µM] | activity change, negative = cytotoxic [5] -1.08% [at 0.556 µM] | activity change, negative = cytotoxic [6] 4.53% [at 0.556 µM] | Potency [7] | activity change, negative = cytotoxicity [8] -17.7% [at 0.556 µM]

CC1CCc2c(N3CCC(O)CC3)c(F)cc3c(=O)c(C(=O)O)cn1c23 (stereo not given)
inactive: Potency [9] | Potency [5]

O=C(CCCN1CC=C(n2c(=O)[nH]c3ccccc32)CC1)c1ccc(F)cc1
inactive: Potency [1] | Potency [10] | Potency [9] | Potency [5] | Potency [6] | Potency [8]

C[C@@]12C(=O)OC(=O)[C@]1(C)C1CCC2O1
active: Potency [1] 2.93 µM | Potency [10] 7.37 µM | Potency [2] 3.29 µM | Potency [3] 8.27 µM | Potency [9] 2.93 µM | Potency [4] 2.93 µM | Potency [5] 5.22 µM | Potency [6] 2.08 µM | Potency [7] 3.29 µM | Potency [8] 2.08 µM

NC(N)=NN=C(/C=C/c1ccc([N+](=O)[O-])o1)/C=C/c1ccc([N+](=O)[O-])o1
active: Potency [1] 1.17 µM | Potency [10] 2.61 µM | Potency [3] 9.27 µM | Potency [9] 1.17 µM | Potency [4] 3.29 µM | Potency [6] 1.47 µM

O=C(Oc1cccc2cccnc12)c1ccccc1
inactive: Potency [4] | Potency [8]
active: Potency [3] 9.27 µM | Potency [9] 9.27 µM | Potency [6] 20.8 µM

CCN1/C(=C/C=C/c2sc3ccccc3[n+]2CC)Sc2ccccc21
active: Potency [1] 1.31 µM | Potency [10] 0.456 µM | Potency [2] 0.827 µM | Potency [3] 1.17 µM | Potency [9] 0.737 µM | Potency [4] 0.362 µM | Potency [5] 2.61 µM | Potency [6] 0.827 µM | Potency [7] 1.04 µM | Potency [8] 0.465 µM

O=[N+]([O-])c1ccc(/C=N\O)o1
active: Potency [2] 5.85 µM | Potency [7] 3.29 µM
inactive: Potency [1] | Potency [10] | Potency [3] | Potency [9] | Potency [6]

CCCCCCCCCCC[C@@H](C[C@@H]1OC(=O)[C@H]1CCCCCC)OC(=O)[C@H](CC(C)C)NC=O
inactive: Potency [1] | Potency [10] | Potency [3] | Potency [9] | Potency [4] | Potency [5] | Potency [6] | Potency [8]

C=C[C@@]1(C)CC(=O)[C@]2(O)[C@@]3(C)[C@@H](O)CCC(C)(C)[C@@H]3[C@H](O)[C@H](OC(C)=O)[C@@]2(C)O1
inactive: Potency [1] | Potency [10] | Potency [9] | Potency [4] | Potency [5]

Nc1nc(Cl)nc2c1ncn2[C@@H]1O[C@H](CO)[C@@H](O)[C@@H]1F
active: Potency [1] 1.47 µM | Potency [10] 1.04 µM | Potency [2] 0.0928 µM | Potency [9] 1.65 µM | Potency [6] 0.329 µM | Potency [7] 0.369 µM | Potency [8] 0.522 µM

CCN(CC)CCOc1ccc2c(c1)C(=O)c1cc(OCCN(CC)CC)ccc1-2
active: Potency [1] 18.5 µM | Potency [2] 7.37 µM | Potency [9] 11.7 µM | Potency [6] 20.8 µM | Potency [7] 9.27 µM
inactive: Potency [8]

COc1ccc(C(=O)c2ccccc2)c(O)c1
inactive: Potency [1] | Potency [10] | Potency [2] | Potency [3] | Potency [9] | Potency [4] | Potency [5] | Potency [6] | Potency [8]

C[C@H]1O[C@@H](O[C@H]2CC[C@@]3(C)[C@H](CC[C@@H]4[C@@H]3C[C@@H](O)[C@]3(C)[C@@H](C5=CC(=O)OC5)CC[C@]43O)C2)C[C@H](O)[C@@H]1O[C@H]1C[C@H](O)[C@H](O[C@H]2C[C@H](O)[C@H](O[C@@H]3O[C@H](CO)[C@@H](O)[C@H](O)[C@H]3O)[C@@H](C)O2)[C@@H](C)O1
active: Potency [1] 0.414 µM | Potency [10] 0.737 µM | Potency [2] 0.414 µM | Potency [3] 0.293 µM | Potency [9] 0.414 µM | Potency [4] 0.117 µM | Potency [5] 0.369 µM | Potency [6] 0.185 µM | Potency [7] 0.233 µM | Potency [8] 0.293 µM

CN(C)C(=O)Nc1ccc(Cl)c(Cl)c1
inactive: Potency [10] | Potency [4]
active: Potency [5] 23.3 µM

CCCCCCCCCCCCOCCOCCOCCOCCOCCOCCOCCOCCOCCO
inactive: Potency [1] | Potency [6]
active: Potency [4] 14.7 µM
